Assay results as given in PubChem BioAssay AID1159580 (chemical genetic matrix, 2015).
The whole screen tested about 5,500 compounds, of which about 2,000 (36%) were called active. Inconclusive results (about 18%) are left out. This is one part of the list. Unmarked numbers belong to inactive results. Rule as the data show it: active = normalized growth mostly below about 0.91 (no sharp cut-off); inconclusive = no clear call, values can overlap the other calls; inactive = mostly above about 0.92.

Assay: chemical genetic growth profiling, strain panel (AID 1159580);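 also: tested at 20 µM; growth read once vehicle control cultures reached saturation at 30 °C; 1 = growth at the plate median or of vehicle wells; lower values mean less growth of the strain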
Conditions: growth OD
[1] = S. cerevisiae deletion strains, locus YAL013W, strain DEP1, hits give low values
[2] = S. cerevisiae deletion strains, locus YBR229C, strain ROT2, hits give low values
[3] = S. cerevisiae deletion strains, locus YCL061C, strain MRC1, hits give low values
[4] = S. cerevisiae deletion strains, locus YDL101C, strain DUN1, hits give low values
[5] = S. cerevisiae deletion strains, locus YDL134C, strain PPH21, hits give low values
[6] = S. cerevisiae deletion strains, locus YDR150W, strain NUM1, hits give low values
[7] = S. cerevisiae deletion strains, locus YEL061C, strain CIN8, hits give low values
[8] = S. cerevisiae deletion strains, locus YGR078C, strain PAC10, hits give low values
[9] = S. cerevisiae deletion strains, locus YHR030C, strain SLT2, hits give low values
[10] = S. cerevisiae deletion strains, locus YHR087W, strain rtc3, hits give low values
[11] = S. cerevisiae deletion strains, locus YJR043C, strain POL32, hits give low values
[12] = S. cerevisiae deletion strains, locus YJR075W, strain HOC1, hits give low values
[13] = S. cerevisiae deletion strains, locus YKL190W, strain CNB1, hits give low values
[14] = S. cerevisiae deletion strains, locus YLR039C, strain RIC1, hits give low values
[15] = S. cerevisiae deletion strains, locus YLR058C, strain SHM2 (second series), hits give low values
[16] = S. cerevisiae deletion strains, locus YLR085C, strain ARP6, hits give low values
[17] = S. cerevisiae deletion strains, locus YLR262C, strain YPT6, hits give low values
[18] = S. cerevisiae deletion strains, locus YML094W, strain GIM5, hits give low values
[19] = S. cerevisiae deletion strains, locus YMR219W, strain ESC1, hits give low values
[20] = S. cerevisiae deletion strains, locus YMR263W, strain SAP30, hits give low values
[21] = S. cerevisiae deletion strains, locus YMR307W, strain GAS1, hits give low values
[22] = S. cerevisiae deletion strains, locus YNL153C, strain GIM3, hits give low values
[23] = S. cerevisiae deletion strains, locus YNL298W, strain CLA4 (second series), hits give low values
[24] = S. cerevisiae deletion strains, locus YNL322C, strain KRE1, hits give low values
[25] = S. cerevisiae deletion strains, locus YNR030W, strain Alg12, hits give low values
[26] = S. cerevisiae deletion strains, locus YOL006C, strain TOP1, hits give low values
[27] = S. cerevisiae deletion strains, locus YPL055C, strain LGE1, hits give low values
[28] = S. cerevisiae deletion strains, locus YPL241C, strain CIN2, hits give low values
[29] = S. cerevisiae deletion strains, locus YPR135W, strain CTF4, hits give low values
[30] = S. cerevisiae strains, strain wild type, hits give low values

SMILES: Cn1c(SCc2ccccc2)nnc1-c1ccc2ncccc2c1
- normalized growth [1]: 1
- normalized growth [2]: 0.997
- normalized growth [3]: 1.01
- normalized growth [4]: 0.986
- normalized growth [5]: 1.01
- normalized growth [6]: 0.902
- normalized growth [7]: 0.987
- normalized growth [8]: 1
- normalized growth [9]: 1.18
- normalized growth [10]: 0.999
- normalized growth [11]: 0.997
- normalized growth [12]: 0.991
- normalized growth [13]: 0.994
- normalized growth [14]: 1.1
- normalized growth [15]: 0.997
- normalized growth [16]: 1.05
- normalized growth [17]: 1.1
- normalized growth [18]: 1.01
- normalized growth [19]: 0.999
- normalized growth [20]: 0.989
- normalized growth [21]: 1.41 [resistant] (active)
- normalized growth [22]: 0.997
- normalized growth [23]: 1.07
- normalized growth [24]: 0.992
- normalized growth [25]: 1.02
- normalized growth [26]: 1.01
- normalized growth [27]: 0.99
- normalized growth [28]: 1.02
- normalized growth [29]: 1.08

SMILES: Cn1c(SCC(=O)N2CCOCC2)nnc1-c1ccc2ncccc2c1
- normalized growth [1]: 0.996
- normalized growth [2]: 1.01
- normalized growth [3]: 1.02
- normalized growth [4]: 1.03
- normalized growth [5]: 0.963
- normalized growth [6]: 0.929
- normalized growth [7]: 1.03
- normalized growth [8]: 1.02
- normalized growth [9]: 1.08
- normalized growth [10]: 1.01
- normalized growth [11]: 1.01
- normalized growth [12]: 1.03
- normalized growth [14]: 0.971
- normalized growth [15]: 0.995
- normalized growth [16]: 1.1
- normalized growth [17]: 0.942
- normalized growth [18]: 1.06
- normalized growth [19]: 1
- normalized growth [20]: 1
- normalized growth [22]: 1
- normalized growth [23]: 1.03
- normalized growth [24]: 0.992
- normalized growth [25]: 1.03
- normalized growth [26]: 1.03
- normalized growth [27]: 1.04
- normalized growth [28]: 1.05
- normalized growth [29]: 1.03
- normalized growth [30]: 0.984

SMILES: CCOC(=O)C1=C(O)C(=O)N(Cc2ccccc2)C1
- normalized growth [1]: 1.02
- normalized growth (S. cerevisiae deletion strains, locus YBR021W, strain FUR4, hits give low values): 1.02
- normalized growth [2]: 1
- normalized growth (S. cerevisiae deletion strains, locus YCL029C, strain bik1, hits give low values): 1.01
- normalized growth (S. cerevisiae deletion strains, locus YDL035C, strain GPR1, hits give low values): 1.01
- normalized growth (S. cerevisiae deletion strains, locus YDL074C, strain BRE1, hits give low values): 1
- normalized growth [4]: 1.01
- normalized growth [5]: 1
- normalized growth (S. cerevisiae deletion strains, locus YDL185W, strain tfp1, hits give low values): 1.02
- normalized growth (S. cerevisiae deletion strains, locus YDL192W, strain arf1, hits give low values): 1.01
- normalized growth (S. cerevisiae deletion strains, locus YDR101C, strain arx1, hits give low values): 1
- normalized growth [6]: 1.01
- normalized growth (S. cerevisiae deletion strains, locus YDR162C, strain NBP2, hits give low values): 0.995
- normalized growth (S. cerevisiae deletion strains, locus YDR318W, strain mcm21, hits give low values): 1.02
- normalized growth (S. cerevisiae deletion strains, locus YDR388W, hits give low values): 1
- normalized growth (S. cerevisiae deletion strains, locus YDR502C, strain sam2, hits give low values): 0.994
- normalized growth [7]: 1.01
- normalized growth (S. cerevisiae deletion strains, locus YER110C, hits give low values): 1.02
- normalized growth (S. cerevisiae deletion strains, locus YER155C, strain BEM2, hits give low values): 1
- normalized growth (S. cerevisiae deletion strains, locus YER167W, strain BCK2, hits give low values): 1.03
- normalized growth (S. cerevisiae deletion strains, locus YGL078C, strain dbp3, hits give low values): 1
- normalized growth (S. cerevisiae deletion strains, locus YGL086W, strain mad1, hits give low values): 1.02
- normalized growth (S. cerevisiae deletion strains, locus YGL248W, strain PDE1, hits give low values): 1.01
- normalized growth [8]: 1.01
- normalized growth (S. cerevisiae deletion strains, locus YGR135W, strain pre9, hits give low values): 0.987
- normalized growth (S. cerevisiae deletion strains, locus YGR229C, strain SMI1, hits give low values): 1
- normalized growth (S. cerevisiae deletion strains, locus YGR252W, strain gcn5, hits give low values): 1.02
- normalized growth [9]: 1.01
- normalized growth (S. cerevisiae deletion strains, locus YHR079C, strain IRE1 (second series), hits give low values): 1.02
- normalized growth (S. cerevisiae deletion strains, locus YHR094C, strain hxt1, hits give low values): 1.01
- normalized growth (S. cerevisiae deletion strains, locus YHR129C, strain ARP1, hits give low values): 1.02
- normalized growth (S. cerevisiae deletion strains, locus YHR200W, strain rpn10, hits give low values): 1.01
- normalized growth (S. cerevisiae deletion strains, locus YIL066C, strain RNR3, hits give low values): 1
- normalized growth (S. cerevisiae deletion strains, locus YIL073C, strain SPO22, hits give low values): 1.1
- normalized growth (S. cerevisiae deletion strains, locus YIL125W, strain kgd1, hits give low values): 1
- normalized growth (S. cerevisiae deletion strains, locus YIR030C, strain dcg1, hits give low values): 1.01
- normalized growth (S. cerevisiae deletion strains, locus YJL095W, strain BCK1, hits give low values): 1.01
- normalized growth (S. cerevisiae deletion strains, locus YJL134W, strain LCB3, hits give low values): 1.01
- normalized growth (S. cerevisiae deletion strains, locus YJL168C, strain set2, hits give low values): 1.01
- normalized growth (S. cerevisiae deletion strains, locus YJL187C, strain SWE1 (second series), hits give low values): 1.01
- normalized growth [11]: 1.04
- normalized growth [12]: 0.997
- normalized growth (S. cerevisiae deletion strains, locus YKL009W, strain mrt4, hits give low values): 1.03
- normalized growth (S. cerevisiae deletion strains, locus YKL068W, hits give low values): 1
- normalized growth (S. cerevisiae deletion strains, locus YKL085W, strain MDH1 (second series), hits give low values): 1.02
- normalized growth (S. cerevisiae deletion strains, locus YKL085W, strain MDH1, hits give low values): 1.02
- normalized growth [13]: 1.01
- normalized growth (S. cerevisiae deletion strains, locus YKR001C, strain vps1, hits give low values): 1.01
- normalized growth [14]: 1.05
- normalized growth (S. cerevisiae deletion strains, locus YLR058C, strain SHM2, hits give low values): 1.02
- normalized growth (S. cerevisiae deletion strains, locus YLR102C, strain apc9, hits give low values): 1.01
- normalized growth [17]: 0.993
- normalized growth (S. cerevisiae deletion strains, locus YLR268W, strain sec22, hits give low values): 0.982
- normalized growth (S. cerevisiae deletion strains, locus YLR330W, strain CHS5, hits give low values): 1.01
- normalized growth (S. cerevisiae deletion strains, locus YLR342W, strain FKS1 (second series), hits give low values): 1.09
- normalized growth (S. cerevisiae deletion strains, locus YLR371W, strain rom2, hits give low values): 1.01
- normalized growth (S. cerevisiae deletion strains, locus YLR418C, strain cdc73, hits give low values): 0.977
- normalized growth (S. cerevisiae deletion strains, locus YML016C, strain PPZ1, hits give low values): 1
- normalized growth (S. cerevisiae deletion strains, locus YML032C, strain rad52, hits give low values): 1.03
- normalized growth (S. cerevisiae deletion strains, locus YML124C, strain tub3, hits give low values): 1.01
- normalized growth (S. cerevisiae deletion strains, locus YMR078C, strain ctf18, hits give low values): 1.02
- normalized growth (S. cerevisiae deletion strains, locus YMR223W, strain ubp8, hits give low values): 1.03
- normalized growth [20]: 0.999
- normalized growth [21]: 1.03
- normalized growth (S. cerevisiae deletion strains, locus YNL067W, strain RPL9B, hits give low values): 0.99
- normalized growth (S. cerevisiae deletion strains, locus YNL128W, strain TEP1, hits give low values): 0.985
- normalized growth [22]: 0.994
- normalized growth (S. cerevisiae deletion strains, locus YNL233W, strain BNI4, hits give low values): 1.01
- normalized growth (S. cerevisiae deletion strains, locus YNL250W, strain rad50, hits give low values): 1
- normalized growth (S. cerevisiae deletion strains, locus YNL271C, strain bni1, hits give low values): 1.01
- normalized growth (S. cerevisiae deletion strains, locus YNL298W, strain CLA4, hits give low values): 1
- normalized growth (S. cerevisiae deletion strains, locus YNL307C, strain MCK1, hits give low values): 1.02
- normalized growth [24]: 0.996
- normalized growth (S. cerevisiae deletion strains, locus YNR052C, strain pop2, hits give low values): 1.02
- normalized growth [26]: 1.01
- normalized growth (S. cerevisiae deletion strains, locus YOL012C, strain htz1): 0.868
- normalized growth (S. cerevisiae deletion strains, locus YOL147C, strain pex11, hits give low values): 1.01
- normalized growth (S. cerevisiae deletion strains, locus YOR061W, strain CKA2, hits give low values): 1.01
- normalized growth (S. cerevisiae deletion strains, locus YOR069W, strain VPS5, hits give low values): 1.01
- normalized growth (S. cerevisiae deletion strains, locus YOR136W, strain idh2, hits give low values): 1.02
- normalized growth (S. cerevisiae deletion strains, locus YOR144C, strain elg1, hits give low values): 1
- normalized growth (S. cerevisiae deletion strains, locus YOR184W, strain ser1, hits give low values): 1.04
- normalized growth (S. cerevisiae deletion strains, locus YOR316C, strain cot1, hits give low values): 1.01
- normalized growth [27]: 0.969
- normalized growth [28]: 1
- normalized growth (S. cerevisiae deletion strains, locus YPR119W, strain clb2, hits give low values): 1
- normalized growth (S. cerevisiae deletion strains, locus YPR141C, strain kar3, hits give low values): 1
- normalized growth (S. cerevisiae deletion strains, locus YPR163C, strain tif3, hits give low values): 1.01
- normalized growth (S. cerevisiae deletion strains, locus YPR167C, strain met16, hits give low values): 1.01
- normalized growth (S. cerevisiae deletion strains, strain wtn01, hits give low values): 1
- normalized growth [30]: 1.01
